Screens (PubChem)
hgDAF-12 ag: H. glycines DAF-12 receptor agonists, primary screen, cell-based, luminescence, HEK293, GAL4 fusion, UAS-luciferase; Nuclear hormone receptor DAF-12 (Heterodera glycines), GAL4 fusion; HEK293 GAL4-hgDAF12 UAS-luciferase reporter, agonist luminescence; normalized to butyrate control; activation, % at 6.8 µM; 370,000 tested, 1.8% active;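 active = activation above a cutoff set at the mean of all screened compounds plus 3 SD, cut at about 10% in these data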;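 note: 0% = DMSO wells and 100% = sodium butyrate wells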
ssDAF-12 act: S. stercoralis DAF-12 nuclear receptor activators, primary screen, cell-based, luminescence, HEK293, GRIP1 co-expression, lit1-tk-luc; Nuclear hormone receptor DAF-12 (Strongyloides stercoralis); HEK293 ssDAF-12/GRIP1 lit1-tk-luc reporter; % of 3 µM dafachronic acid response; activation, % at 6.8 µM; 370,000 tested, 1% active; AID 652126, 2013;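 active = activation above the mean over all tested compounds plus 3 SD, cut at about 0.9% in these data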;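 note: 0% = DMSO-only wells and 100% = 3 µM delta7-dafachronic acid wells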
DAX1 inh-1: DAX1 (NR0B1) inhibitors on StAR promoter, primary screen, cell-based, luminescence, SF-1 (NR5A1), full-length DAX-1; AID 652010, 2013; inhibition, % at 6.8 µM; HEK293T StAR-luciferase reporter, SF-1/DAX-1 repression relief; 370,000 tested, 1.1% active;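 active = inhibition above the mean over all tested compounds plus 3 SD, cut at about 3.6% in these data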;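 note: 0% = DAX-1 cells with DMSO and 100% = cells lacking DAX-1 with DMSO; higher inhibition means more luminescence from relief of DAX-1 repression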
DAX1 inh-2: DAX1 (NR0B1) inhibitors, primary screen, cell-based, HEK293, Gal4-DAX1, luciferase luminescence; inhibition, % at 6.75 µM; 340,000 tested, 0.99% active; Nuclear receptor subfamily 0 group B member 1 (Homo sapiens), P51843; HEK293 Gal4-DAX1 luciferase reporter; AID 504766, 2011;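 active = inhibition above the mean over all tested compounds plus 3 SD, cut at about 4.2% in these data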;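 note: 0% = DAX1-transfected cells with DMSO and 100% = empty-vector control cells with DMSO; inhibition shows as a rise in luminescence from relieved DAX1 repression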
Target sequence (P51843 207-470 limits assumed): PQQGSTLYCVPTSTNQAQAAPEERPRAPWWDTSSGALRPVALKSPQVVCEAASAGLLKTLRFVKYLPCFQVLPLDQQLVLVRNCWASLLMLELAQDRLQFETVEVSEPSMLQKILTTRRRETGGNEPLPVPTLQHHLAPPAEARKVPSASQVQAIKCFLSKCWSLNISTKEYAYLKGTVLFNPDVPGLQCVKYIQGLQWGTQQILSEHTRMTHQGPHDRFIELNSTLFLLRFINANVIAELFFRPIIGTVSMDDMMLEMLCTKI
AHR act: AHR activators, primary screen, cell-based, luminescence, luciferase reporter, human | activation, % at 5 µM | Aryl hydrocarbon receptor (Homo sapiens), P35869 | AID 2796, 2010 | AHR-responsive luciferase reporter cells | 320,000 tested, 2.5% active; in the data active = activation above about 47%;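 note: 0% = vehicle wells and 100% = reference agonist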
hcDAF12 agonist: H. contortus DAF-12 nuclear receptor activators, primary screen, cell-based, luminescence, HEK293, lit1-tk-luc reporter. HEK293 hcDAF-12 lit1-tk-luc reporter; 0% DMSO, 100% Δ7-dafachronic acid. activation, % at 6.8 µM. 370,000 tested, 1.4% active. AID 652067, 2013;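 active = activation above the mean of all tested compounds plus 3 SD, cut at about 5.5% in these data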;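 note: 100% = response to 3 µM Δ7-dafachronic acid high control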
LXR ag: LXR agonists, Gal4 luciferase reporter, confirmation, counter-screen for hcDAF-12 agonist project, cell-based, luminescence, HEK293, H. contortus campaign. shares compounds with hcDAF12 agonist. HEK293 Gal4-LXR tk-luc reporter, 24 h; normalized: DMSO 0%, positive control 100%. activation, % at 6.8 µM. 3,400 tested, under 10 active. AID 743027, 2013;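 active = mean percent activation of the reporter above a cutoff set as the average over tested compounds plus their standard deviation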
Target sequence (P55055 whole entry, looked up, the tested form may be a part): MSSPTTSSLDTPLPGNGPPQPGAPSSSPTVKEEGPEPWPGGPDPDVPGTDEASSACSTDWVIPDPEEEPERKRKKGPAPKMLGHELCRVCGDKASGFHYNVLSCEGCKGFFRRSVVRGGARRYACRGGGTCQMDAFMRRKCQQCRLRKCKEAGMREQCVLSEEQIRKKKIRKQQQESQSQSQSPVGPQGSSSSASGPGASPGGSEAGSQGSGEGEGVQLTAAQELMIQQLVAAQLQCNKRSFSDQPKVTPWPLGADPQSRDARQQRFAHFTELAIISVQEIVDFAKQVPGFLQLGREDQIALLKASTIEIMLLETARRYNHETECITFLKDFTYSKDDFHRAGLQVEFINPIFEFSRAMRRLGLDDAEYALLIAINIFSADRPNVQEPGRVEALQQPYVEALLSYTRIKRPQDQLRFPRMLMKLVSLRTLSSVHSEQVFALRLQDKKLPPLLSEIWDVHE
hcDAF12 ag: H. contortus DAF-12 receptor agonists, confirmation, cell-based, luminescence, HEK293, lit1-tk-luc, triplicate | shares compounds with hcDAF12 agonist | HEK293 hcDAF-12 lit1-tk-luc reporter; % of Δ7-dafachronic acid response | activation, % at 6.8 µM | 3,400 tested, 61% active | AID 743032, 2013;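 active = mean activation across triplicate tests above the threshold derived from the earlier primary screen, cut at about 5.5% in these data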;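 note: 0% = DMSO only wells and 100% = 3 µM Δ7-dafachronic acid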
The depositor's hits bear a star; . = not tested or not shown. A selection: hits, their analogues and other compounds. The true share with any hit is near 5.7%.

SMILES | hgDAF-12 ag | ssDAF-12 act | DAX1 inh-1 | DAX1 inh-2 | AHR act | hcDAF12 agonist | LXR ag | hcDAF12 ag
O=C1C(=Cc2ccco2)C(=O)c2ccccc21 | 10 | 0 | 1 | 1 | 15 | 7.3* | 0 | 2
NC(=S)N/N=C/c1ccc(-c2ccc(Cl)c(Cl)c2)o1 | 6 | 1.4* | -1 | 1 | 48* | 7.1* | 0 | 9.9*
c1ccc(-c2nnc(-c3ccccn3)s2)nc1 | 13* | 1.0* | 2 | -3 | 65* | 9.6* | 2 | 14*
Cc1nc(NC(=O)c2cccs2)ccc1Br | 19* | 1.6* | 2 | 1 | 16 | 9.8* | 1 | 11*
COCCN1Cc2cccc(C(=O)Nc3c(C)cc(C)cc3C)c2C1=O | 0 | -1 | -1 | 0 | 1 | -2 | . | .
COc1cc(/C=C/c2nc(-c3ccccc3O)n[nH]2)cc(OC)c1OC | 1 | -2 | -1 | -2 | 9 | -3 | . | .
COc1ccc(OC)c(C2/C(=C(\O)c3ccc4c(c3)OCCO4)C(=O)C(=O)N2CC2CCCO2)c1 (configuration not stated) | 1 | 0 | 1 | 1 | 0 | 0 | . | .
O=C(O)c1ccc(N/N=C/c2cccc3cccnc23)cc1 | 13* | 2.0* | 3 | 1 | 20 | 8.1* | 1 | 7.9*
CC(=O)N[C@@H]1C=C[C@@H](CC(=O)NCc2ccc(Cl)cc2)O[C@@H]1CO | 1 | -1 | -1 | . | . | 3 | . | .
Cn1c(-c2ccc3ccccc3n2)[n+](C)c2ccccc21 | 3 | -1 | 0 | -1 | 5 | 10* | 0 | 2
O=C(/C=C/Nc1ccc(F)c(Cl)c1)c1ccco1 | 9 | 1.7* | 1 | 4 | 11 | 8.8* | 1 | 12*
COc1c(Cl)cccc1-c1cn2ccccc2n1 | 13* | 0 | 3 | -1 | 14 | 7.3* | 1 | 7.7*
O=C1c2ccccc2C(=O)C1c1nccc2ccccc12 | 18* | 4.0* | 3 | 2 | 51* | 27* | 2 | 24*
Cc1ccccc1N=Nc1c(O)[nH]c2ccccc12 | 11* | 2.2* | 0 | . | 48* | 6.6* | 1 | 16*
CC(=O)Nc1ccc(NC(=O)CSc2ccc3nnc(CCNC(=O)c4ccccc4)n3n2)cc1 | 0 | 0 | 0 | -2 | 5 | 3 | . | .
Cc1ccc(NC2=C(Cl)C(=O)c3ccccc3C2=O)cc1 | 9 | 1.3* | 2 | 0 | 0 | 7.4* | 0 | 5.9*
Cc1cc2ccccc2n1CCNC(=O)c1ccc(Br)o1 | 2 | 0 | 3 | 3 | 25 | 8.0* | 0 | -1
Cc1ccc2nc(N3C(=O)C(O)=C(C(=O)c4ccc(C)o4)C3c3ccco3)sc2c1 (configuration not stated) | 11* | 1 | 4.1* | 0 | 18 | 8.1* | 0 | 3
Clc1ccc(/C=C/c2ncc3ccccn23)cc1 | 11* | 1.6* | 3 | 2 | 9 | 11* | 1 | 5
Cc1ccsc1/C=N/N=C/c1sccc1C | 17* | 1.6* | 3 | 2 | 70* | 11* | 2 | 14*
Cc1cc(O)ccc1N/C=C(\C#N)c1nc2ccccc2o1 | 0 | 0 | 1 | 0 | 54* | 8.8* | 0 | 3
CCN(CC)CCN(Cc1cc2cc(C)cc(C)c2[nH]c1=O)C(=S)NCc1ccco1 | -1 | -1 | 1 | -1 | 24 | -2 | . | .
C=C1CSc2nc(=O)c3c4c(sc3n21)CCC4 | -3 | -2 | 0 | 0 | 1 | 0 | . | .
C=CCn1c(SC)nnc1-c1ccc2ncccc2c1 | 0 | -1 | 0 | 3 | 10 | 1 | . | .
Cc1cc(C)c(-n2nnnc2SC(C)C)c(C)c1 | 3 | -1 | 1 | 0 | 0 | -1 | . | .
SMILES | hgDAF-12 ag | ssDAF-12 act | DAX1 inh-1 | DAX1 inh-2 | AHR act | hcDAF12 agonist | LXR ag | hcDAF12 ag
C=CCN1[C@H](CC(C)C)COc2cccc(F)c2S1(=O)=O | 0 | -1 | -1 | . | . | 0 | . | .
O=C(NC1CCCC1)C(C1CC1)n1c(C2CCCC2)nc2ccccc21 (configuration not stated) | -2 | -1 | 0 | . | . | 1 | . | .
CCOC(=O)c1oc2cccc(O)c2c1CN1CCOCC1 | 0 | -2 | 0 | -1 | 5 | -2 | . | .
OCC1OC(n2ccc3c2ncn2ncnc32)C(O)C1O (configuration not stated) | -1 | -2 | -3 | -1 | . | -2 | . | .
Nc1cc2c(cc1Cl)-c1ccccc1C2 | 12* | 0 | 0 | 4 | . | 7.5* | 0 | 4
CC(C)CNC(=O)C1CCN(Cc2ccc(OCc3ccccc3)cc2)CC1 | 8 | 0 | 0 | 0 | 7 | 7.1* | 1 | 3
Cc1ccc(-n2ncc3c(=O)n(CC(N)=O)cnc32)cc1 | 3 | -1 | 0 | 0 | 2 | 1 | . | .
Cc1ccc(S(=O)(=O)N2CCCC2C(=O)Nn2cnnc2)cc1 (configuration not stated) | -1 | -1 | 1 | 0 | 0 | 0 | . | .
COc1ccc(C(=O)O/N=C2\CCS(=O)(=O)c3sccc32)cc1 | -2 | -1 | 1 | 1 | 3 | 0 | . | .
Cc1ccc2nc(-c3ccc(O)c(O)c3)cn2c1 | 8 | 0 | 2 | -3 | 6 | 9.4* | 1 | 9.9*
CCOc1ccccc1/C=N/n1c(COc2ccccc2)n[nH]c1=S | -3 | -1 | 0 | 0 | 9 | -2 | . | .
COC1=C(Nc2ccc(OC)cc2)C(=O)c2ccccc2C1=O | -1 | 0 | 0 | 1 | 5 | 1 | . | .
COc1cc(SC)ccc1C(=O)Nc1ccccc1 | 9 | 0 | 2 | 2 | 12 | 7.7* | 1 | 8.3*
Cc1ccccc1C(=O)Nc1ccc2c(c1)OCO2 | 13* | 0 | 3 | -1 | 8 | 6.8* | 2 | 5
CCc1nnc(NC(=O)Cc2ccc(OC)c(S(=O)(=O)N3CCOCC3)c2)s1 | 1 | -1 | 0 | 4 | . | -1 | . | .
c1ccc(C(c2nnnn2Cc2cccs2)N2CCN(C3CCCC3)CC2)cc1 (configuration not stated) | -2 | -1 | 1 | -1 | 0 | 0 | . | .
CCOC(=O)c1sc(=NC(=O)c2ccc(C)cc2)n(C)c1C | 11* | 1.2* | 4 | 2 | 44 | 9.7* | 1 | 9.7*
